Screen size: about 300,000 compounds; about 37,000 (12%) were called active. For the sample, actives were picked, then their nearest neighbours and some compounds at random. Values without a mark were called inactive. No stated cut-off is given here; in the data, active means max response mostly above about 13% (no sharp cut-off); inactive means mostly below about 14%.
Assay: Cycloheximide Counterscreen for Small Molecule Inhibitors of Shiga Toxin; further: read at 38.3 µM for the half of the compounds with a filed dose; 0% is about no effect
Settings: cell reporter, cycloheximide protein synthesis inhibition counterscreen; hits give high values

Structure (SMILES)	max response
CCC(C)NC(=O)CSC1=Nc2ccccc2C2=NC(CCC(=O)NCc3ccco3)C(=O)N12 (stereo not drawn)	0.985%
Cc1c(Cl)c([N+](=O)[O-])nn1CCCC(=O)NC(C)c1ccccc1 (stereo not drawn)	0.248%
Cn1c(=O)c2c(SCC(=O)NCC3CCCO3)nc(CC(C)(C)C)nc2n(C)c1=O (stereo not drawn)	0.724%
CN(C)S(=O)(=O)c1cccc(NC(=S)NCc2ccc3c(c2)OCO3)c1	0.966%
Cc1cccc(NC(=O)CSc2nnc(-c3ccco3)o2)c1	5.5%
CC(C)[C@H](NC(=O)N1CCn2c1nc1ccccc12)C(=O)NC1CC1	12.8% (active)
COc1ccc(C2C(C(=O)N3CCN(c4ccc(OC)cc4)CC3)c3ccccc3C(=O)N2C)cc1 (stereo not drawn)	-3.17%
O=C(Oc1c(-c2ccco2)oc2ccccc2c1=O)c1cccnc1	12.7% (active)
CCOc1ccc(N(CC)S(=O)(=O)c2cccc3nsnc23)cc1	-1.34%
O=C(c1cccs1)N(Cc1cc2ccccc2[nH]c1=O)CC1CCCO1 (stereo not drawn)	-1.8%
CCC(=O)OCCNc1nc(-c2ccccc2)nc2ccccc12	1.39%
Cc1ccc(/C=N/NC(=O)CSc2nc3ccccc3o2)cc1	38.7% (active)
O=C(Nc1ccc(CSc2ccccc2)cc1)c1ccc(CN2CCOCC2)cc1	-1.82%
COc1ccccc1-c1cnn2c(N3CCOCC3)cc(C)nc12	52% (active)
CCc1ccccc1NC(=O)c1ccc2c(c1)CCN2S(C)(=O)=O	-1.1%
CC1(C)N=C(c2ccccn2)C(C)(C)N1O	-7.15%
O=C1C2CCCN2C(=O)N1CCCCN1CCN(c2cccc(C(F)(F)F)c2)CC1 (stereo not drawn)	-0.302%
C=CCn1c(SCC(=O)NCCCO)nc2sc3c(c2c1=O)CCC3	-2.04%
Cc1cc(C)c(S(=O)(=O)c2cc(F)ccc2C)c(=O)[nH]1	2.04%
CN(CC(=O)Nc1ccc(N2CCOCC2)cc1)CC(=O)Nc1ccccc1[N+](=O)[O-]	-1.06%
CC1CN(C(=S)Nc2ccc(Br)cc2Cl)CC(C)O1 (stereo not drawn)	0.924%
O=C(COC(=O)/C(=C/c1cccs1)c1cccs1)NCc1ccccc1Cl	-3.92%
CCOc1ccc(NC(=O)CC2NCCNC2=O)cc1 (stereo not drawn)	0.991%
CCOC(=O)c1sc(/N=C/C2=C(O)CC(C)(C)CC2=O)c(C(=O)OCC)c1C	65.5% (active)

Structure (SMILES)	max response
CCc1cccc(NC(=O)C2CCCN(S(=O)(=O)c3ccc4[nH]c(=O)ccc4c3)C2)c1 (stereo not drawn)	14.1%
Cc1noc(NS(=O)(=O)c2ccc(NC(=O)C34CCC(CC3)C4)cc2)c1C	-1.3%
CN(CC(=O)Nc1ccc(F)cc1)C(=O)c1ccc(-c2ccc(Cl)cc2)o1	10.2%
CCN(CC)S(=O)(=O)c1ccc(NC(=O)c2cccnc2Cl)c(NC(=O)c2cccnc2Cl)c1	-1.75%
O=C(NC1CC1)C1=C[C@H](c2c[nH]c3ccccc23)C[C@H](OCc2ccc(CO)cc2)O1	16.2% (active)
O=C(CN1CCN(c2cccc(Cl)c2)CC1)Nc1ccc(S(=O)(=O)N2CCOCC2)cc1	-3.83%
CCNC(=O)CCc1nc(-c2ccc(C)cc2)no1	18.6% (active)
COC(=O)c1c(C)oc2ccc(N(C(=O)Oc3ccccc3)S(=O)(=O)c3ccccc3)cc12	-13.2%
COc1ccc(N2CCN(C(=O)C3CCN(C(=O)c4ccccc4Cl)CC3)CC2)cc1	0.346%
COc1cc(/C=N/NC(=O)c2ccccc2)ccc1OS(=O)(=O)c1ccccc1	10%
COc1ccc(Nc2cc(=O)oc3ccccc23)cc1	-1.7%
CCCc1cc(-c2nc(-c3ccc(C)cc3)cs2)ccn1	39.7% (active)
OC(COc1ccc2ccccc2c1)Cn1cncn1 (stereo not drawn)	8.69%
CCc1nn(CC(=O)N2CCN(CC)CC2)c(=O)c2cccn12	-0.288%
Cc1ccc(CNC(=O)c2ccc(CS(=O)Cc3cccc(Cl)c3)o2)cc1 (stereo not drawn)	5.04%
Cc1ccc(-c2cn(S(=O)(=O)c3cccc([N+](=O)[O-])c3)nc2N)cc1	-2.07%
CCc1[nH]nc(C(=O)N2CCCC(CO)(Cc3ccc(F)cc3F)C2)c1C (stereo not drawn)	-3.79%
CC(=O)C1=C(O)C(=O)N(c2cccnc2)C1c1ccc([N+](=O)[O-])cc1 (stereo not drawn)	-2.81%
COc1ccc(C(O)(C2CCCCC2)C(CN2CCCC2)c2ccccc2)cc1 (stereo not drawn)	-2.99%
Cc1ccc(SCC(CC(C)C)N2CCN(CCc3ccccc3)CCC2=O)cc1 (stereo not drawn)	40% (active)
COc1ccc(/C=C(\NC(=O)c2ccc(OCC(C)C)cc2)C(=O)OCc2ccco2)cc1	-1.98%
O=C(/C=C/c1ccccc1)c1ccccc1O	29.3% (active)
COc1ccc(CCC(C)N2CCc3ccccc3C2)cc1 (stereo not drawn)	1.02%
S=C(NCCCc1cnc[nH]1)NCCCN(Cc1ccc(Cl)c(Cl)c1)c1ccc(Br)cn1	-1.98%

Structure (SMILES)	max response
O=S(=O)(NCc1ccc(Cl)cc1Cl)c1cccs1	14.3% (active)
N#Cc1ccc(OCc2nnc(-c3ccc([N+](=O)[O-])cc3)o2)cc1	-2.49%
CCC(=O)Nc1cccc(NC(=O)CSc2nnnn2C2CCCC2)c1	3.23%
COc1ccc(S(=O)(=O)N2CCCC(C(=O)NCCCn3ccnc3)C2)cc1OC (stereo not drawn)	-5.51%
Cc1ccnc(NC(=O)c2ccoc2C)c1	35.7% (active)
COCCNC(=O)c1ccc(Cn2c(SCC(=O)NCC3CCCO3)nc3ccc(Br)cc3c2=O)cc1 (stereo not drawn)	-4.2%
Cc1cc(C)c2c3c(sc2n1)C(c1ccccc1)C(C#N)=C(N)O3 (stereo not drawn)	-1.32%
O=C(/C=C/c1ccc(Cl)cc1Cl)NCc1ccco1	34.8% (active)
CC1CCC(NS(=O)(=O)c2ccc3c(c2)CC(=O)N3)CC1 (stereo not drawn)	8.83%
COc1cc(CNCCN(C)C)ccc1OCc1c(F)cccc1Cl	-2.65%
COc1ccc(OCCNS(=O)(=O)Cc2ccccc2)cc1	-3.58%
CCNS(=O)(=O)c1ccc(NC(=O)Nc2cccc(OC)c2)cc1	10.4%
CSc1ccc(CCNC(=O)CS(=O)(=O)Cc2nc(-c3ccccc3F)oc2C)cc1	-3.5%
COc1ccc(NC(=O)CSc2ncnc3[nH]ncc23)cc1	1.38%
Cc1nn(CC(=O)Nc2nc3ccccc3s2)c(C)c1[N+](=O)[O-]	16.7%
CCOC(=O)CSc1nnc(NC(=O)C2CC(=O)N(c3ccc(F)cc3)C2)s1 (stereo not drawn)	4.08%
CCN1CCN(C(=O)C2CCN(S(=O)(=O)c3cc(Cl)ccc3Cl)CC2)CC1	-1.01%
CN(C(=O)COc1ncnc2c1cnn2-c1ccccc1)C1CCCCC1	2.25%
COc1cc(C(=O)NCCOC(=O)c2cccc(N(C)C)c2)cc(OC)c1OC	-1.25%
CCC(=O)Nc1ccc(C(=O)Nc2cccc(OC)c2)cc1	37.4% (active)
COc1ccc2nc(SCC(=O)Nc3c(C)cc(C)cc3C)[nH]c2c1	-5.11%
O=C(CC1SCCNC1=O)Nc1ccc(Cl)cc1 (stereo not drawn)	21.9% (active)
CCOC(=O)C(C)n1cnc2c(nnn2-c2ccc(F)cc2)c1=O (stereo not drawn)	8.68% (active)
NC(=O)c1cc(S(=O)(=O)N2CCCC2)ccc1OCc1ccc(F)cc1	8.59%

Structure (SMILES)	max response
O=C(Nc1cccc(C(=O)N2CCCC2)c1)c1ccccc1	-1.45%
C=C(C)C(=O)O[C@H]1C/C(C)=C\C(=O)/C=C(\C)[C@H](O)[C@@H]2OC(=O)C(=C)[C@@H]21	41.8% (active)
C/C(=N\NC(=S)NCc1ccccc1)C1CCCCC1	-2.61%
COc1ccc(S(=O)(=O)N(C)CC(=O)N2CCCC2)cc1	-3.08%
Cc1ccc(-c2nn(-c3cccc(F)c3)cc2CNCCc2ccncc2)o1	5.75%
COc1cccc(NC(=O)c2nn(C34CC5CC(CC(C5)C3)C4)cc2[N+](=O)[O-])c1	13.1%
COc1cccc(NC(=O)c2cc(S(=O)(=O)N3CCc4ccccc43)cn2C)c1	-2.59%
COc1ccc(CNC(=O)c2cc(C(=O)C3CC3)c[nH]2)cc1	-0.249%
NS(=O)(=O)c1ccc(CCNC(=O)c2ccc(Cl)cc2[N+](=O)[O-])cc1	-2.71%
Cc1cc(OCC(=O)Nc2c(C)n(C)n(-c3ccccc3)c2=O)ccc1[N+](=O)[O-]	1.26%
C/C(=N/NC(=O)c1ccc(Br)o1)c1ccc(C)o1	78.1% (active)
CCOCCCNC(=O)c1ccc(CS(=O)(=O)c2cccc(C(F)(F)F)c2)o1	-3%
O=C1[C@@H]2C(c3cccnc3)=NO[C@@H]2C(=O)N1c1ccc(Cl)cc1Cl	-1.88%
COc1ccc(C(=O)N2CCCC(C(=O)c3ccccc3OC)C2)cc1OC (stereo not drawn)	9.55%
CC(NC(=S)NNS(=O)(=O)c1ccc(C(C)(C)C)cc1)c1ccccc1 (stereo not drawn)	-3.09%
CC(=O)Oc1ccc(NC(=O)CCC2CCCCC2)c(C(=O)O)c1	-3.07%
COc1ccc(OC)c(Cc2nnc(CCC(=O)NC3CCCC3)o2)c1	18.4% (active)
Cc1ccccc1NC(=O)c1cc(S(=O)(=O)Nc2cccc(C(=O)O)c2)ccc1Cl	-4.93%
O=C(NCC1CCC(C(=O)O)CC1)OCc1ccccc1 (stereo not drawn)	-2.25%
O=C(/C=C/c1ccc(F)cc1)NCCNC(=O)/C=C/c1ccc(F)cc1	-1.57%
CCCCSc1nnc(-c2ccc(NC(=O)CC)cc2)n1C	-3.61%

From PubChem BioAssay AID2314 (National Center for Advancing Translational Sciences (NCATS), 2010)
